The values below come from PubChem BioAssay AID1508600 (Functional Genomics Laboratory (NCATS/FGL), 2020).

Screen size: about 53,000 sequences; about 3,700 (7%) were called active.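 Rule for the calls: active = gene knockdowns whose robust z-score for IL-1 alpha signal is at least 2 or at most -2, so actives lie on both sides; inactive = the rest.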 This excerpt belongs to a sample that is enriched for actives.

A short description of the experiment: Components of the Cytosolic LPS Sensing Pathway: Gene Identification via Genome-wide siRNA Screen.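 Note: robust z of the log signal after scaling to non-targeting control siRNA wells of the plate.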 The following applies: RAW264.7 macrophages, IL-1a HTRF, actives lie on both sides, screened at 100 nM (by protocol), cells primed 5 h with Pam3CSK4 first. The gist of the method:
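IL-1a HTRF of supernatants after 24 hour LipidA transfection of Pam3CSK4-primed (5 hours) RAW264.7 cells, 48h post-siRNA transfection (100 nM). Scores: percent of plate negative-control median, then log-based robust z-score.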
(In general: Time-resolved FRET reads energy transfer from a long-lived donor to a nearby acceptor.)
For GGUGCAAGUGCAGUUUCAATT against Fxyd6, the z-score is 2.38 (active). Next, GGGUGGGAGACGAAGAUAATT against Usp17lf: -0.12 (inactive); GGAGAUGCUAGAAAUUGUGTT against Hpca: -0.909 (inactive).

In the case of GGAUCUAUUCUCUCUGAUGTT against Prune2, the z-score was 1.03 (inactive). For the sequence CGUAUUGCCUUAGUGUAUGTT against Olfr433, the z-score was -2.7 (active).

With GGUGUCCAAUUGCCCUAUCTT against Tnfrsf12a, the z-score is -1.98 (inactive). Next, GGUUCCUGGAUGGUUCCUATT against Vtcn1: 1.45 (inactive). Next, GCAAAUUGGUCAUCGACUGTT against Alg1: 0.0456 (inactive); GGACAUCCAACCGUACAUGTT against Ccnd2: 0.247 (inactive).

On to “UGAAUCACCACCCGGAAUGTT against Pcbd2”, for which the z-score is 0.41 (inactive). As for GGUGUUCAACUCCACUAUGTT against Nhlrc1, the z-score was 0.511 (inactive).

For the sequence GCCAGUUAUGAGCAACACCTT against Slc46a1, the z-score is -2.14 (active). Next, GCAGCACAGUACUAUCUCGTT against Ttc4: -0.339 (inactive). The value for GGGAAGAACUGUGAUUAUUTT against Hspd1 was 0.625 (inactive). Next, GGAAGUCCUAUGAUUAAACTT against Zfand1: -0.633 (inactive).

As for GGUGGACAAGAUGAUGGAATT against Gps2, the z-score is 1.92 (inactive). The value for GCUGUCUAGUACAUCUGACTT against Cry2 was -0.32 (inactive); that for GGACACAAGGUCGCCAUCUTT against Tcf7l1 was -0.502 (inactive).

With GGACUCCGUCAUAUACGAATT against Olfr1102, the z-score is -0.187 (inactive). Next, GGCCUUCCAUACUACAACUTT against Zfp595: 2.2 (active); GGGCAUGUGAAGAUGUGCGTT against Map2k3: -0.272 (inactive); GCAAAACAUUUCCUGUCUGTT against Zfp316: -0.555 (inactive). Turning to “GGGAAAAAUGGUCAGAUUATT against Colgalt2”, the z-score was -1.08 (inactive). The value for GGCCCAGUGACUAUGGAAUTT against Mpnd was -2.68 (active); that for GGACGCAUGAUGUGGGUUCTT against Tmem41a was -0.626 (inactive). The value for GGAAAGGAGAAGAGAAAUGTT against Scyl1 was 1.18 (inactive); that for CCUUCACAUAAGUUUCUGUTT against Nuak2 was 0.575 (inactive); that for GGCAUUGAAUUACUUACAUTT against Slk was 2.46 (active).

Turning to CCGAAGCAUGAAGAAUCUATT against Tubd1, the z-score was 0.544 (inactive). The value for GCUAGUCUUAUGGACCAGATT against Eaf2 was -0.764 (inactive); that for GGCAAAUAAAUUCAGCAAGTT against Pum3 was -0.0642 (inactive); that for GCGACUUCGCUAUAUCAAGTT against Samhd1 was 1.65 (inactive). The value for CCCAGAAGAGGUUACAUUUTT against Cd200r4 was 0.0312 (inactive); that for GGUUAUUCUGGCUAUGGGCTT against Taf15 was -2.22 (active).

Take GCAUUGUGAAUAUUCAGAUTT against Cers4: the z-score was 0.623 (inactive). Next, GCCUAUCAAUGUGUAUCUUTT against Tcf21: -0.497 (inactive); GGUAAAGAAAUCCUUCAAATT against Syt6: 2.1 (active).

GGGAACAGAAGUUGUGAGATT against Gulp1: the z-score was 1.5 (inactive). Next, GGCUGGUUUACAACAGAACTT against Pla2g15: -0.647 (inactive); CCGUAGACUCGGUGAAGCUTT against Plpbp: -0.143 (inactive); GGACAGAUUUUCACCAUUCTT against Slc1a4: -0.593 (inactive). Next, GGUCAAGGAGAUCACCUUCTT against Comp: -1.27 (inactive); UGGCAAAAAGGUGAUAACUTT against Hbb-b2: 0.86 (inactive); GGAAGACAGGGACAAUACCTT against Car15: -2.36 (active). The value for GGAGAGUCUCCAGACUUUGTT against Med29 was -0.521 (inactive).

For the sequence CGUAUAUCCGGUCAGAAGATT against Cnot4, the z-score was 0.634 (inactive). The value for CCAGUAUAUUCUGAGGGUUTT against Isl1 was 0.374 (inactive); that for GGACGACAGUGCAAAGCAUTT against Usb1 was -2.33 (active). Next, GGAAGGACUGUCAAAUGGCTT against Med11: -0.171 (inactive).

Regarding GGAUGAAUGGAGAACUGAATT against Afap1l1, the z-score is -1.21 (inactive). The value for GGACUCUCAAUGAUGAAUATT against Map7d3 was 1.85 (inactive). For the sequence GGACCUGAACAAUAAGGUUTT against Tagap, the z-score is -1.78 (inactive). In the case of GGAAAUCGAGAGAAAUUCATT against Tead2, the z-score was 2.07 (active). Regarding GGGAGCAAAGAGGAACAGCTT against Fis1, the z-score was -0.73 (inactive). The value for GGAAUUAAAGAGGAACUCCTT against Adamts20 was 0.172 (inactive); that for CCUUGAACGAGAGUGCAUUTT against Pros1 was -0.798 (inactive); that for CCCAAAGCUAUCAUAUCAATT against Aff4 was 0.508 (inactive). The value for GGGAAGAAAUCCAAGAAGATT against Cnpy3 was -0.836 (inactive); that for GGCCUCAACUAAGAACCCUTT against Pcdh1 was -0.298 (inactive). Next, GGUCUUCAUCUGUCCAACUTT against Tmlhe: -2.09 (active); GCCUUGAUAAUUUUGUAAGTT against Gimap9: 0.533 (inactive). As to CCGGAGUGACCAUAUUCGUTT against Fgr, the z-score was -0.446 (inactive). Next, GCUGUGCAAGGUGAGGAAATT against Rps4l: 1.25 (inactive).

As for GCGGCAAUUCAAAUGAGUCTT against Rnf14, the z-score was 1.2 (inactive). For the sequence GGAACUGAGCCAAGAAGCUTT against Prox2, the z-score is -2.16 (active). For CCUAAGCUUAUCUCAUAUUTT against 4930449I24Rik, the z-score is -0.572 (inactive). With GGAGAUUUACUCACAGUUCTT against Kcnip4, the z-score is 1.26 (inactive).

Turning to GGGAAGAAGACUGACAAGCTT against Lars, the z-score is 2.03 (active). The value for GCGUGAACACCUGAGGAUUTT against Rchy1 was -0.323 (inactive); that for GGAUGUAACUGAAAGAGAATT against Fam133b was -1.11 (inactive); that for GCCUCAUUUGAUCAAUGUCTT against Actr2 was 1.86 (inactive). Next, GGCUUUUUUGCCAUUGCUATT against Wnt9b: 0.19 (inactive); GGUGUAAAGUAAUCAAGGCTT against Dbx2: 0.453 (inactive); GGUCCUUAGGUGACCUCCUTT against Lrrc20: -0.249 (inactive).

Take CCUGAAUUACAGGGACCAGTT against Znrd1: the z-score was 3.49 (active). The value for GCAUGGACAGUUAUGUAUATT against Slc5a6 was -0.207 (inactive); that for GCUCGGCUUUAGAGACCUATT against Cox19 was 0.379 (inactive). The value for “GGGAGAAGCAAUUUUUAACTT against Gpr34” was 0.132 (inactive); that for CCAGUUGAGUCACUUACUGTT against Borcs7 was 0.667 (inactive). The value for CCAAUUUUCAAGAUCGGUCTT against Pakap was 0.347 (inactive); that for “CGUACACCGUAUUCAUGACTT against Rapgef5” was 3.6 (active). Consider GGUCUACAGCUACCUGAAUTT against Npc2, for which the z-score is 0.105 (inactive). The value for GGAGAACUCUUUCAGAUUCTT against Stk36 was 0.957 (inactive); that for GGGUCUAUCAGCUACAUCATT against Acsl6 was -1.28 (inactive); that for CCAUAGUGUAUCUGACUGGTT against Iqsec1 was -0.135 (inactive). The value for CCCAGAAGCCUUAUCGUCUTT against Mzt1 was 2.37 (active). On to GGUUCAGGUUCUUCUAAAATT against Cd109, for which the z-score was 1.42 (inactive). The value for GGAGAGCAGAUGUGAUUCUTT against Mrm2 was -0.561 (inactive); that for GGUACCAUGAAGGAUUUAUTT against Tspan2 was 3.24 (active).

GGAUCUUCUCUGCCUAUAUTT against Arpc1b: the z-score was -1.42 (inactive). The value for GCACCUUAAUUCUUCGCCATT against Amigo2 was -0.638 (inactive). As for GCACUUCAGUUUACAAAACTT against Mier3, the z-score is -0.891 (inactive). Next, GGUUGAAGAUGAAAGAAGATT against Sin3a: 0.132 (inactive); GCGGAGGAGUUUUCUUCGATT against Susd4: 0.93 (inactive); GCAAGACCGAAGUCACGGATT against Krt19: 2.87 (active). The value for AUGCAAGAGGAACGUAUCATT against Olfr1181 was -0.572 (inactive); that for GCCACUUCACAGCAAGCUATT against Cdk2ap1 was 3.27 (active); that for CCUACGACUUCUACUACAUTT against Chst8 was 1.69 (inactive).

GGCGUGUUGAGACAAUCCUTT against Lkaaear1: the z-score was -0.815 (inactive).

CCUUCUCCAUGUCAGAUCUTT against Col5a2: the z-score is 0.23 (inactive). Next, GCUCCAGCUCUGCUUUAAGTT against 4931440P22Rik: 1.28 (inactive). In the case of CCUCGAAACUCAUUUCCAGTT against Prkch, the z-score is -0.603 (inactive). Next, CGUACCUAAGCAUACCAGCTT against Gpr20: 4.94 (active).

For CGAGCUUUGAAAGUUUAAUTT against Pcsk2, the z-score is 0.591 (inactive). For GCAGUCUCCAAUUGAGAUUTT against Car13, the z-score was -0.0313 (inactive).

Regarding CCUCAUGUCUGGCAUCUUGTT against Egr4, the z-score is -1.7 (inactive). The value for CCACAUGAUCCUAACUUUGTT against Pqbp1 was -0.157 (inactive).
